The results in this text go back to PubChem BioAssay.

The source made the active and inactive calls.

Assay [1] deals with PRMT1 (protein arginine N-methyltransferase 1). The assay can be described thus: PRMT1 binders on small-molecule microarrays, primary screen, biochemical, small-molecule microarray, 635 nm fluorescence (AID 1088).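 Also: binding of Prmt1 protein to compounds spotted on small-molecule microarray slides.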 The note with it: small-molecule microarray binding, higher = more signal.
A short description of assay [2]: yeast growth modulation, basal conditions, primary screen, YJM789 clinical isolate, OD600, 24 h (AID 1089).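 Also: growth of clinical yeast isolate S. cerevisiae YJM 789 seeded 1000 cells per well; test concentration not given here.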 The conditions noted are these: S. cerevisiae YJM789 growth, higher = more signal, called active from +8 up or from −8 down.
Assay [3] in a line: fission yeast growth modulation, primary screen, strain 972, OD600, 24 h, no modulator (AID 1090).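 Also: basal condition with compound alone and no growth modifier present; test concentration not given here.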 The conditions noted are these: S. pombe 972 growth, higher = more signal, called active from +8 up or from −8 down.
A short description of assay [4]: S. cerevisiae growth modulation with rapamycin, primary screen, strain BY4716, OD600, 96 h (AID 1091). Also: test concentration not given here. The note with it: higher = more signal, called active from +8 up or from −8 down.
Assay [5] deals with Torsin-1A-interacting protein 2 (Homo sapiens) (UniProt Q8NFQ8). The assay can be described thus: LULL1 binders on small-molecule microarray, primary screen, cell lysate, human LULL1 lysate, 635/667 nm fluorescence (AID 1092).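 Also: probe is lysate of COS7 cells overexpressing human LULL1; score merges per-feature 667 nm fluorescence with signal-to-noise.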 The conditions noted are these: hLULL1 lysate binding, 635 nm fluorescence, higher = more signal.
The nature of assay [6]: E. coli growth modulation, two-sided OD650, primary screen, E. coli filamentation project, strain DRC41, 24 h (AID 1093).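 Also: MC1000 strain lacking acrAB efflux and sulA so SOS filamentation is blocked; test concentration not given here.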 The conditions noted are these: OD650, 24 h, higher = more signal, called active from +8 up or from −8 down.
Assay [7] can be described thus: small-molecule microarray binders of probe aLefty2, primary screen, biochemical, biotinylated probe, 635/667 nm fluorescence (AID 1094).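 Also: score merges spot fluorescence near 667 nm with spot signal-to-noise ratio.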 The conditions noted are these: higher = more signal.
Assay [8] relates to Noggin (protein binding on small-molecule microarray). The experiment in a line: Noggin binders on small-molecule microarray, primary screen, biochemical, 635/667 nm fluorescence (AID 1095).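 Also: score merges 667 nm feature fluorescence with signal to noise over triplicate slides.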 The note with it: 635 nm fluorescence, higher = more signal.
The target of assay [9] is Neurogenic locus notch homolog protein 3 (Homo sapiens) (UniProt Q9UM47). The assay can be described thus: NOTCH3 binders on small-molecule microarray, primary screen, biochemical, 635/667 nm fluorescence (AID 1096). The note with it: NOTCH3 binding, 635 nm fluorescence, higher = more signal.
A short description of assay [10]: small-molecule microarray binders of probe aEGFR, primary screen, biochemical, biotinylated probe, 635/667 nm fluorescence (AID 1097).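 Also: probe is a biotinylated anti-EGFR antibody binding compounds printed on slides; score combines fluorescence near 667 nm and signal to noise of each spot.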 The note with it: higher = more signal.

Sequence of Torsin-1A-interacting protein 2 (Homo sapiens) (Q8NFQ8 whole entry, looked up): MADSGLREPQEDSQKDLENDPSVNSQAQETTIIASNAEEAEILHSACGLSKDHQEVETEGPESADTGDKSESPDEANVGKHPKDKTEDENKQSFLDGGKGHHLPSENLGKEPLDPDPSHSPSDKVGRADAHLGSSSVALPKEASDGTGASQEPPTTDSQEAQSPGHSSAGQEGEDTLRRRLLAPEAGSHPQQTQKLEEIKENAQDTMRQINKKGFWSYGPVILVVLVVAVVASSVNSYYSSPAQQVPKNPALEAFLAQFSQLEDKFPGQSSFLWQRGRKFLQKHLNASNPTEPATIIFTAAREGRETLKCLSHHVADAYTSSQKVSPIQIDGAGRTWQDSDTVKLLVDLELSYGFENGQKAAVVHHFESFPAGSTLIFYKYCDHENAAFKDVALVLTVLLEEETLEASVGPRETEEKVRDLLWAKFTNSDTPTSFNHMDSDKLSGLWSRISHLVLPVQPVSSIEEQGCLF
Sequence of Neurogenic locus notch homolog protein 3 (Homo sapiens) (Q9UM47 whole entry, looked up): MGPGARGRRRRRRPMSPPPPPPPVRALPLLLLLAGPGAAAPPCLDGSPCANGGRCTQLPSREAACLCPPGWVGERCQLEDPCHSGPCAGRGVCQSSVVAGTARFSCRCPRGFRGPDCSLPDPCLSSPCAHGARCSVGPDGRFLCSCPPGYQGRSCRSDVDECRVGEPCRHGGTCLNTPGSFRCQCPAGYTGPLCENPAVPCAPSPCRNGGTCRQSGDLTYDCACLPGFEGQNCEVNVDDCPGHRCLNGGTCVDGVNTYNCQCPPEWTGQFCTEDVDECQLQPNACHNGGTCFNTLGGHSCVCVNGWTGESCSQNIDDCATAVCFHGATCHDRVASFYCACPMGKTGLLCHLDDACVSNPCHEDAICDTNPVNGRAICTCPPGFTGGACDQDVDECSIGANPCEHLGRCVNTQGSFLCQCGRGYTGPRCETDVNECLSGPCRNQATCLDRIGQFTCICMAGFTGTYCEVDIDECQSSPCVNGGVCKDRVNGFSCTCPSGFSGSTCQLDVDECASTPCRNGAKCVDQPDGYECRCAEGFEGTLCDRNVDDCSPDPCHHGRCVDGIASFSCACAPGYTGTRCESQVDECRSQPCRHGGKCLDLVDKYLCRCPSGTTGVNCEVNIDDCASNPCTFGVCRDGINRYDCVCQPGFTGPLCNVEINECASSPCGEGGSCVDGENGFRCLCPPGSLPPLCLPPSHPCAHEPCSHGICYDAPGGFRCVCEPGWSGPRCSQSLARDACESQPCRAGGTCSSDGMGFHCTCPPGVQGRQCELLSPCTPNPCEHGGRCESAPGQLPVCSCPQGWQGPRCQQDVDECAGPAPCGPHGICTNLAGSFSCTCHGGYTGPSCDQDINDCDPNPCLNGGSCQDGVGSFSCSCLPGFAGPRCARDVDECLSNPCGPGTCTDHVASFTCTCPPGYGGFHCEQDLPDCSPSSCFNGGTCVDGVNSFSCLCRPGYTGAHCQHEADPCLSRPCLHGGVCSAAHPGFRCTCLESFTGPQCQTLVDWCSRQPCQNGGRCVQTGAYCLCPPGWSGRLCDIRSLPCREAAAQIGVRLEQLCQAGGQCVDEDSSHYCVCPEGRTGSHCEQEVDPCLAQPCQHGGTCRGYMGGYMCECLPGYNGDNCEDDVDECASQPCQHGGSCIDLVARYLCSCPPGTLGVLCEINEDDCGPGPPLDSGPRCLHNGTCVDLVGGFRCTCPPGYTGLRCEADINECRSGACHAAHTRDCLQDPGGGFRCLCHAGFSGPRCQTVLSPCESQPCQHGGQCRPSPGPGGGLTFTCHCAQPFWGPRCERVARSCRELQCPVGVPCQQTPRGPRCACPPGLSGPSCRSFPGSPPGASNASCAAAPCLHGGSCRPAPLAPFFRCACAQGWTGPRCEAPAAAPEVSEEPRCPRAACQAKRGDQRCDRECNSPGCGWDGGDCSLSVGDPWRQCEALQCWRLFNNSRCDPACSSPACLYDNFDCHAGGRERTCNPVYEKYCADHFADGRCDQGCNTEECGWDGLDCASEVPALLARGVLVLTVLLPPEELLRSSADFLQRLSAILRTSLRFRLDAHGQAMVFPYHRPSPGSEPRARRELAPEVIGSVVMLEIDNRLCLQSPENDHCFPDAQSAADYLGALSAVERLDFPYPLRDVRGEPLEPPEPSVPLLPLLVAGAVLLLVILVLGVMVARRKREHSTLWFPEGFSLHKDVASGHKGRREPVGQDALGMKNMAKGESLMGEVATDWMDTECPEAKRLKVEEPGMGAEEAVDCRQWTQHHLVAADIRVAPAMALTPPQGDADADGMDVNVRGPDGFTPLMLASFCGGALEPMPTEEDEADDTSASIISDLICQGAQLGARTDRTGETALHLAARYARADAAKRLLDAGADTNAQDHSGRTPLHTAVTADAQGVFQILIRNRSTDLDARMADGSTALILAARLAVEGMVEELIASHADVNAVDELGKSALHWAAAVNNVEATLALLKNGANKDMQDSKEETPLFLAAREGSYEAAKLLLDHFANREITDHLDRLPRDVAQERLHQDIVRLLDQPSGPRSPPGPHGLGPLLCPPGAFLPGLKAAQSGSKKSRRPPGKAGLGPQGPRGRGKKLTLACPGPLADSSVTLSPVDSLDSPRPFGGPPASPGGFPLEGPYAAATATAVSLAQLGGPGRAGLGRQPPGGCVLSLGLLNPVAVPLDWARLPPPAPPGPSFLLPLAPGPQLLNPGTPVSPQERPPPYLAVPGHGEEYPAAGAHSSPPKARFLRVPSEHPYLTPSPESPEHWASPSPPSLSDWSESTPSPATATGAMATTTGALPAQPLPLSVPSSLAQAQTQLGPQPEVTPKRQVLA

Take `CN(C)CCCC[C@@H]1NC(=O)[C@H]2C[C@@H](C(=O)O)[C@@H](c3ccc(O)cc3)N2C1=O`: the composite z-score in assay [1] turned out to be 1.54; in [5] it was 4.23; in assay [7] it was 1.55; in assay [8], 2.16; in assay [9], 1.02; in [10], 1.33. The z-score in assay [2] was -0.116 (inactive); in [3], -1.99 (inactive); in assay [4], 0.193 (inactive); in [6], 2.11 (inactive).

With `CN(C)CCCC[C@@H]1NC(=O)[C@@H]2C[C@H](C(=O)NCCCCCCNC(=O)CS)[C@H](c3ccc(O)cc3)N2C1=O`, the composite z-score in assay [1] is 1.33; in assay [5], 2.79; in assay [7], -0.269; in assay [8], 1.13; in [9], 0.65; in assay [10], 0.123. In addition, the z-score in [2] is -0.378 (inactive); in assay [3], -0.472 (inactive); in assay [4], 0.0236 (inactive); in [6] it was -0.744 (inactive).

`CC1CC/C=C\[C@H]2OC34C=CCN(c5ccc6ccccc6c5)C(=O)[C@H]3N(C(C)CO)C(=O)[C@@H]4C2C(=O)O1` (stereo not given in full): the composite z-score in assay [1] was 0.541; in assay [5], -0.172; in assay [7], -0.244; in assay [8] it was -1.1; in assay [9], -0.0196; in [10], -0.252. Moreover, the z-score is 0.612 (inactive) in assay [2], -0.197 (inactive) in [3], 0.407 (inactive) in [4] and -0.312 (inactive) in assay [6].

As to `OCCCC1=CC(c2ccc(CN3CCCC3)cc2)N(Cc2cccc(OC(F)(F)F)c2)CC1` (stereo not given), the composite z-score in assay [1] is -0.688; in [5], 0.203; in [7], 0.0029; in assay [8] it was 0.123; in [9], -0.752; in assay [10], -0.181. In addition, the z-score was -2.01 (inactive) in assay [2], -14.9 (active) in assay [3], -2.62 (inactive) in assay [4] and -0.987 (inactive) in [6].

Turning to `COc1ccc([Si](C)(C)[C@@H]2[C@@H](CC(=O)N3CCC[C@H]3CO)O[C@]3(C(=O)N(Cc4ccc(N5CCOC5=O)cc4)c4ccccc43)[C@H]2C)cc1`, the composite z-score in assay [1] was 1.45; in assay [5], 2.72; in assay [7], -0.242; in assay [8], 1.46; in assay [9] it was 0.912; in assay [10] it was -0.188. Also, the z-score in assay [2] is -3.35 (inactive); in [3] it was -1.13 (inactive); in assay [4] it was -0.356 (inactive); in assay [6], 0.985 (inactive).

`CCOC(=O)C[C@H]1[C@H](OC(=O)c2ccccc2-c2ccccc2)[C@@H](NC(=O)C2CCCCC2)c2cc(OCCCO)ccc2N1C(=O)c1ccc2ccccc2n1`: the composite z-score worked out at 1.39 in assay [1]; 1.34 in assay [5]; 0.0569 in assay [7]; 0.431 in assay [8]; 0.89 in assay [9]; 0.0754 in assay [10]. Besides, the z-score in assay [2] is 0.362 (inactive); in assay [3], 0.233 (inactive); in assay [4], 0.495 (inactive); in assay [6], -1.06 (inactive).

As for `COc1ccc(C(=O)Nc2cccc(CN3C(=O)[C@@]4(O[C@@H](CC(=O)N5CCC[C@H]5CO)[C@H]([Si](C)(C)c5ccc(OC)cc5)[C@H]4C)c4ccccc43)c2)cc1`, the composite z-score is 1.55 in assay [1]; 0.983 in [5]; -0.102 in assay [7]; 0.766 in assay [8]; 0.957 in assay [9]; -0.118 in [10]. Further, the z-score in assay [2] was -0.624 (inactive); in [3], 0.706 (inactive); in [4], -1.2 (inactive); in assay [6], -0.126 (inactive).

Regarding `[N-]=[N+]=Nc1ccccc1[C@@H]1OC(c2ccc(OCCCO)cc2)=N[C@]1(Cc1ccccc1)C(=O)NCCN1CCOCC1`, the composite z-score was 0.547 in [1]; 3.51 in [5]; 0.0787 in assay [7]; 0.762 in assay [8]; 1.09 in assay [9]; -0.0106 in [10]. Besides, the z-score in [2] was -0.312 (inactive); in assay [3], -1.36 (inactive); in [4], 0.152 (inactive); in [6] it was 0.382 (inactive).

As for `COc1ccc([Si](C)(C)[C@H]2[C@H](CC(=O)N3Cc4ccccc4C[C@H]3CO)O[C@@]3(C(=O)N(C)c4ccccc43)[C@@H]2C)cc1`, the composite z-score in [1] was 1.53; in [5], 2.13; in [7] it was 0.173; in assay [8], 1.91; in assay [9] it was 1.08; in assay [10], -0.0839. Further, the z-score in assay [2] is -1.52 (inactive); in assay [3], -2.06 (inactive); in assay [4] it was -0.0615 (inactive); in [6] it was 0.456 (inactive).

For `CC(C)C(CO)N1C(=O)[C@@H]2C3C(=O)OCCC/C=C\[C@H]3OC23C=CCN(Cc2ccccc2)C(=O)[C@@H]13` (stereo not given in full), the composite z-score in [1] is -0.928; in assay [5], 1.18; in assay [7] it was -0.0598; in assay [8] it was -0.989; in assay [9] it was -0.0928; in assay [10], -0.148. The z-score in [2] is -0.43 (inactive); in assay [3], -0.912 (inactive); in assay [4], -0.542 (inactive); in assay [6], 1.3 (inactive).

In the case of `CCOC(=O)C1=CC[C@@H](c2ccccc2)N(S(=O)(=O)c2ccc(C)cc2)[C@H]1c1ccccc1I`, the composite z-score in assay [1] worked out at 0.98; in [5], 2.63; in [7], 0.52; in [8], 0.22; in [9] it was 1.06; in assay [10], 0.0321. In addition, the z-score in assay [2] is -0.323 (inactive); in [3], 0.666 (inactive); in assay [4] it was 0.607 (inactive); in [6], -0.162 (inactive).

For `C=C(CCCC)/C(=C/C[C@H](OC(=O)c1ccncc1)c1ccccc1OCCO)c1cc(C(=O)OC)ccc1OC`, the composite z-score in [1] is 1.34; in assay [5], 2.31; in [7] it was -0.0942; in [8], 0.502; in assay [9], 0.647; in assay [10], -0.15. Besides, the z-score was 0.47 (inactive) in assay [2], 0.333 (inactive) in assay [3], 1.42 (inactive) in assay [4] and 0.588 (inactive) in assay [6].

As to `CC1CC/C=C\[C@H]2OC34C=CCN(Cn5nnc6ccccc65)C(=O)[C@H]3N(CCCCCCO)C(=O)[C@@H]4C2C(=O)O1` (stereo not given in full), the composite z-score was -0.526 in assay [1]; 2.9 in [5]; -0.205 in assay [7]; -1.09 in [8]; -0.368 in [9]; -0.33 in assay [10]. The z-score in assay [2] is 0.28 (inactive); in assay [3], -0.0728 (inactive); in assay [4], 0.105 (inactive); in [6], 0.167 (inactive).

Consider `COc1ccc([Si](C)(C)[C@H]2[C@H](CCO)O[C@@]3(C(=O)N(Cc4ccc(NC(=O)[C@H](C)O)cc4)c4ccccc43)[C@@H]2C)cc1`, for which the composite z-score in assay [1] was 1.58; in [5] it was 2.19; in assay [7], -0.142; in [8], 0.862; in assay [9], 0.762; in assay [10] it was 0.0337. The z-score is 2.39 (inactive) in assay [2], -1.36 (inactive) in assay [3], 4.78 (inactive) in [4] and 1.38 (inactive) in assay [6].
